Test results taken from PubChem BioAssay (NCATS).
Records with an inconclusive call do not appear. Active and inactive are the calls of the source. Calls follow the shape of the dose curve; as a rule, active = well fitted inhibition curve with a large enough effect; inconclusive = small, poorly fitted or top-dose-only effect; inactive = no such curve, though single readings can be large or run the other way.

The compounds below were run against Retinal dehydrogenase 2 (Homo sapiens) (UniProt O94788) (assay: qHTS for Inhibitors of the Aldehyde Dehydrogenase Family (ALDH1A2) Confirmation screens (AID 2061314; also: nearly all actives have a fitted effect of over 65% in size)). Conditions: ALDH1A2 enzyme inhibition qHTS confirmation; series mostly up to 45.9 µM.

Potency, inactive:
COc1ccc(S(=O)(=O)NCC(c2ccc(N(C)C)cc2)N2CCOCC2)cc1 (stereo not given)
COc1ccc(NC(=O)CCc2c(C)nc3c(c2C)c(=O)n(C)c(=O)n3C)cc1OC
CC(=O)Nc1ccc(S(=O)(=O)N[C@@H]2C=C[C@@H](c3c(C)nn(-c4ccc(C(C)(C)C)cc4)c3C)C2)cc1
COc1ccccc1CCNc1ncnc2c1nnn2C
COc1ccc(-c2cc(C(=O)NCCc3ccc(OC)c(OC)c3)c3ccccc3n2)cc1
Cc1ccc(S(=O)(=O)N2CCC(C(=O)Nc3ccc(Oc4ccccc4)cc3)CC2)cc1
CN(CC1(CO)CC1)c1nccc(CCC(F)(F)F)n1
Cc1cc(C)n2nc(CNS(=O)(=O)c3ccc(Cl)cc3)nc2n1
COCCn1c(SCc2ccccc2F)nc2c([nH]c3ccccc32)c1=O
CCc1nn2c(=O)c(S(=O)(=O)Nc3ccc(Br)cc3F)c(C)nc2s1
COc1cc(OC)cc(C(=O)NCCc2csc3nc(-c4ccccc4F)nn23)c1
O=C(c1n[nH]c2ccccc12)N1CCCC(Cc2noc(-c3cnccn3)n2)C1 (stereo not given)
COc1ccc(-c2nocc2CCC(=O)NCCc2ccc(S(N)(=O)=O)cc2)cc1
O=C(c1nccc2ccccc12)N1CCc2nc3cc[nH]n3c(=O)c2C1
COC(=O)c1cc(C)nc2c1c(=O)nc(SCc1cccc(C)c1)n2C1CC1
CNC(=O)c1cc(C)nc2onc(C3CCCN3C(=O)c3ccccc3)c12 (stereo not given)
COC(=O)c1ccccc1NC(=O)CSc1nc(-c2ccccc2)cc(C(F)(F)F)n1
Cc1oc2ncnc(N3CCOCC3)c2c1C(=O)NCc1ccc(Cl)cc1
COc1cccc(-c2nn(-c3ccccc3)c(OC(C)=O)c2-c2ccc(NC(=O)C3CCCC3)cc2)c1
Cc1ccc(-c2nnc3ccccc3c2C(=O)Nc2cccc(C(F)(F)F)c2)cc1
COC(=O)c1cc(C)nc2c1c(=O)nc(SCc1ccccc1Cl)n2C1CC1
COc1ccc(OC)c(CNC(=O)C2CCCCN2S(=O)(=O)c2ccc(F)cc2)c1 (stereo not given)
CC(=O)c1cccc(NC(=O)c2ccc(Cl)c(S(=O)(=O)N3CCOCC3)c2)c1
CC(C)CN1C(=O)CO[C@H](c2ccc(NS(=O)(=O)c3cccc(F)c3)cc2)[C@H]1CO
Cc1ccc(-n2c(SCc3ccccc3C)nc3[nH]ncc3c2=O)cc1C
CNC(=O)c1cc(C2CC2)nc2onc(C3CCCN3C(=O)c3cccc(Cl)c3)c12 (stereo not given)
CCOCc1cc(CN2CCN(c3cccc(C(F)(F)F)c3)CC2)c(O)c2ncccc12
Cc1cc(C)n2nc(CNS(=O)(=O)c3cccc(Cl)c3)nc2n1
CNC(=O)[C@H]1C[C@H](Oc2cccnc2)CN1C(=O)Cc1ccccc1
Cn1cnc(S(=O)(=O)N2CCC(C(=O)Nc3ccc(OC(F)(F)F)cc3)CC2)c1
COc1ccc(CN2CC(O)CN([S+](=O)([O-])c3ccc(F)cc3)CC2=O)cc1 (stereo not given)
O=C(NCC(=O)N1CCOCC1)c1cccc(-c2ccc(C(F)(F)F)cc2)c1
CCOc1ccccc1NC(=O)c1cnc(N2CCOCC2)c2ccccc12
CC(C)OCCCn1c(SCc2ccccc2Cl)nc2c(sc3ccccc32)c1=O
COCCn1cnnc1CN(C)C(=O)c1ccc2nc(C)cn2c1
Cc1ccc(CN(C(=O)COc2ccc([N+](=O)[O-])cc2)c2ccccn2)cc1
Cc1nn(-c2ccc3nncn3n2)c(C)c1CCC(=O)Nc1ccc(OC(F)(F)F)cc1
CCc1cnc2c(c1SCc1ccccc1C)c(=O)n(C)c(=O)n2C
Cc1cccc(C(=O)N2CCCC(N3CCN(c4cccc(C(F)(F)F)c4)CC3)C2)c1 (stereo not given)
O=C(COc1ccccc1-c1nc(-c2ccccc2)no1)Nc1ccc([N+](=O)[O-])cc1
